Source: PubChem BioAssay AID1159580 (chemical genetic matrix, 2015)
The whole screen tested about 5,500 compounds, of which about 2,000 (36%) were called active. Not shown: some 18% with an inconclusive outcome. Rule as the data show it: active = normalized growth mostly below about 0.91 (no sharp cut-off); inconclusive = no clear call, values can overlap the other calls; inactive = mostly above about 0.92. The list shows a part of the results.

Test: chemical genetic growth profiling, strain panel (AID 1159580);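 also: tested at 20 µM; growth read once vehicle control cultures reached saturation at 30 °C; 1 = growth at the plate median or of vehicle wells; lower values mean less growth of the strain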
Settings: S. cerevisiae deletion strains, growth OD
[1] = locus YAL013W, strain DEP1, active compounds read low
[2] = locus YMR263W, strain SAP30, active compounds read low
[3] = locus YPL241C, strain CIN2, active compounds read low

Measured: normalized growth

CCCCCCN(CCCCCC)C(=O)Cc1c(-c2ccc(F)cc2)[nH]c2ccccc12
inactive: [1] 1.03 | locus YAL040C, strain CLN3, active compounds read low 1.03 | locus YCL061C, strain MRC1 (second series), active compounds read low 1 | locus YDR363W, strain ESC2, active compounds read low 1.01 | locus YER002W, strain NOP16, active compounds read low 1.02 | locus YGR229C, strain SMI1, active compounds read low 1.04 | [2] 1 | locus YMR307W, strain GAS1, active compounds read low 0.996 | locus YNL224C, strain SQS1, active compounds read low 1.07 | locus YOR083W, strain WHI5 (second series), active compounds read low 1.12 | [3] 1
active: locus YNL128W, strain TEP1, active compounds read low 1.12 [resistant] | locus YNL175C, strain NOP13, active compounds read low 1.15 [resistant]

Cc1nc(N)ncc1Sc1ccccc1
inactive: [1] 0.995 | locus YBR229C, strain ROT2, active compounds read low 0.989 | locus YCL061C, strain MRC1, active compounds read low 0.963 | locus YDL101C, strain DUN1, active compounds read low 0.98 | locus YDR150W, strain NUM1, active compounds read low 1 | locus YEL061C, strain CIN8, active compounds read low 0.977 | locus YGR078C, strain PAC10, active compounds read low 0.986 | locus YHR030C, strain SLT2, active compounds read low 0.899 | locus YHR087W, strain rtc3, active compounds read low 0.996 | locus YJL187C, strain SWE1, active compounds read low 0.981 | locus YJR043C, strain POL32, active compounds read low 0.991 | locus YJR075W, strain HOC1, active compounds read low 0.934 | locus YLR058C, strain SHM2 (second series), active compounds read low 0.987 | locus YLR085C, strain ARP6, active compounds read low 1.01 | locus YLR262C, strain YPT6, active compounds read low 0.822 | locus YML094W, strain GIM5, active compounds read low 0.964 | locus YMR219W, strain ESC1, active compounds read low 0.99 | [2] 0.966 | locus YNL153C, strain GIM3, active compounds read low 0.961 | locus YNL298W, strain CLA4 (second series), active compounds read low 0.961 | locus YNL322C, strain KRE1, active compounds read low 0.982 | locus YNR030W, strain Alg12, active compounds read low 0.963 | locus YOL006C, strain TOP1, active compounds read low 0.911 | locus YPL055C, strain LGE1, active compounds read low 0.928 | [3] 1.04 | locus YPR135W, strain CTF4, active compounds read low 0.907
active: locus YLR039C, strain RIC1, active compounds read low 0.758
